Data from PubChem BioAssay AID743342 (Broad Institute, 2014).
Entries with a potency or affinity are not part of this list. Active and inactive are the calls of the source.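 How the source made its calls: active means every replicate test run was called active, each showing a signal decrease within twice the top valid dose; inconclusive means replicate test runs disagree on the call; inactive means every test run inactive, including signal moving upward.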

tested on: Drosophila bursicon receptor LGR2 (rickets); assay: LGR2 antagonists, dose response, cell-based, HEK293, CRE-luciferase reporter, cherry pick (AID 743342); details: bursicon antagonist, 4 h; series mostly up to 35 µM

outcome, inactive:
Cc1ccc(S(=O)(=O)Nc2ccc3c(c2)C(=O)N([C@H](C)CO)C[C@@H](C)[C@H](CN(C)S(=O)(=O)c2cccs2)OCCCC[C@@H](C)O3)cc1
CC(C)NC(=O)Nc1ccc2c(c1)C(=O)N([C@H](C)CO)C[C@@H](C)[C@H](CN(C)S(C)(=O)=O)OCCCC[C@H](C)O2
Cc1noc(C)c1S(=O)(=O)Nc1ccc2c(c1)C(=O)N([C@H](C)CO)C[C@H](C)[C@H](CN(C)C(=O)Nc1ccc(F)cc1)OCCCC[C@@H](C)O2
C[C@@H]1CN([C@@H](C)CO)C(=O)c2cc(NS(C)(=O)=O)ccc2O[C@@H](C)CCCCO[C@@H]1CN(C)Cc1ccc(C(F)(F)F)cc1
COc1ccc(S(=O)(=O)Nc2ccc3c(c2)C(=O)N([C@H](C)CO)C[C@H](C)[C@H](CN(C)S(=O)(=O)c2ccc(F)cc2)OCCCC[C@@H](C)O3)cc1
COc1ccc(S(=O)(=O)Nc2ccc3c(c2)C(=O)N([C@@H](C)CO)C[C@@H](C)[C@H](CN(C)C(=O)Nc2cccc4ccccc24)OCCCC[C@H](C)O3)cc1
C[C@H](CO)N1C[C@H](C)[C@H](CN(C)C(=O)Cc2ccccc2)OCCCC[C@H](C)Oc2ccc(NC(=O)Nc3ccc(C(F)(F)F)cc3)cc2C1=O
COc1ccc(S(=O)(=O)Nc2ccc3c(c2)C(=O)N([C@@H](C)CO)C[C@H](C)[C@@H](CN(C)C(=O)Nc2cccc4ccccc24)OCCCC[C@H](C)O3)cc1
C[C@@H]1CCCCO[C@H](CN(C)CC2CCCCC2)[C@H](C)CN([C@H](C)CO)C(=O)c2cc(NS(=O)(=O)c3ccccc3)ccc2O1
